The full data set covers some 7,900 targets. This sample favours those with a hit. About 0.6% of all pairs of compound and target were hits.
Tests used:
Test in all cases: log2 fold change, soluble protein after heating vs DMSO (PISA); higher = thermal stabilisation; K562 cells, 10 uM, 30 min; active = over 0.2 and 3.5 SD of the protein, either way, in both replicates (recomputed)
[1] = compound: Cc1ccc(NC(=O)c2ccc(CN3CC[C@H](N(C)C)C3)c(C(F)(F)F)c2)cc1Nc1nccc(-c2cncnc2)n1 [bafetinib]
In short: (§1)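 Values are thermal stability changes relative to control samples and are taken from duplicates. They are stated as log2 fold changes. Before quantification by TMTpro 16plex LC-MS/MS with equalised channel sums, K562 cells at 2×10^6 cells/mL were treated with 10 μM compound for 30 min, heated in aliquots for 3 min across 48°C-58°C, pooled, extracted in PBS with 0.5% NP-40 at 4°C, and centrifuged at 21,000xg for 90 min to give the soluble supernatant.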

[2] = compound: Cc1cccc(CC(=O)N2CCc3c2ccc(-c2cn(C)c4ncnc(N)c24)c3F)n1
In short: as §1

[3] = compound: Cc1cn(-c2cc(NC(=O)c3ccc(C)c(Nc4nccc(-c5cccnc5)n4)c3)cc(C(F)(F)F)c2)cn1 [nilotinib]
In short: as §1

[4] = compound: Cc1nc(Nc2n[nH]c3c2CN(C(=O)N[C@H](CN(C)C)c2ccccc2)C3(C)C)c2sccc2n1
In short: as §1

[5] = compound: Cc1nc(Nc2ncc(C(=O)Nc3c(C)cccc3Cl)s2)cc(N2CCN(CCO)CC2)n1 [dasatinib]
In short: as §1

[6] = compound: Cc1ncc(-c2ccnc(Nc3ccc(S(C)(=O)=O)cc3)n2)n1C(C)C
In short: as §1

[7] = compound: Cn1cc(-c2ccc3c(c2)CCN3C(=O)Cc2cccc(C(F)(F)F)c2)c2c(N)ncnc21
In short: as §1

[8] = compound: Cn1cc(-c2ccc3nnc(C(F)(F)c4ccc5ncccc5c4)n3n2)cn1
In short: as §1

[9] = compound: Cn1cncc1[C@@](N)(c1ccc(Cl)cc1)c1ccc2c(c1)c(-c1cccc(Cl)c1)cc(=O)n2C [tipifarnib]
In short: as §1

[10] = compound: FC(F)(F)c1ccc(/C=C/c2nc(COc3ccc(CCCCn4ccnn4)cc3)co2)cc1 [mubritinib]
In short: as §1

[11] = compound: NC(=O)Nc1cc(-c2cccc(F)c2)sc1C(=O)N[C@H]1CCCNC1
In short: as §1

[12] = compound: NC(=O)c1cnc(N[C@@H]2CCCC[C@@H]2N)nc1Nc1cccc(-n2nccn2)c1
In short: as §1

[13] = compound: NC1(c2ccc(-c3nc4ccn5c(=O)[nH]nc5c4cc3-c3ccccc3)cc2)CCC1
In short: as §1

[14] = compound: NCC(=O)Nc1ccc(-n2nc(C(F)(F)F)cc2-c2ccc3c(ccc4ccccc43)c2)cc1
In short: as §1

[15] = compound: Nc1ccccc1NC(=O)c1ccc(CNC(=O)OCc2cccnc2)cc1 [entinostat]
In short: as §1

[16] = compound: O=C(CCCCCCC(=O)Nc1ccccc1)NO [vorinostat]
In short: as §1

[17] = compound: O=C(CCCCCCNC(=O)c1cnc(N(c2ccccc2)c2ccccc2Cl)nc1)NO [citarinostat]
In short: as §1

[18] = compound: O=C(O)c1ccc2c(c1)nc(Nc1cccc(Cl)c1)c1ccncc12 [silmitasertib]
In short: as §1

[19] = compound: O=C1NC(=O)C(c2cnc3ccccn23)=C1c1cn2c3c(cc(F)cc13)CN(C(=O)N1CCCCC1)CC2
In short: as §1

[20] = compound: c1cc(OCCN2CCCCC2)cc(-c2n[nH]c3ccc(-c4nnc[nH]4)cc23)c1
In short: as §1

Measured: log2 fold change

UBA1 (UniProt P22314)
Chain of UniProt P22314 (P22314 whole entry, looked up): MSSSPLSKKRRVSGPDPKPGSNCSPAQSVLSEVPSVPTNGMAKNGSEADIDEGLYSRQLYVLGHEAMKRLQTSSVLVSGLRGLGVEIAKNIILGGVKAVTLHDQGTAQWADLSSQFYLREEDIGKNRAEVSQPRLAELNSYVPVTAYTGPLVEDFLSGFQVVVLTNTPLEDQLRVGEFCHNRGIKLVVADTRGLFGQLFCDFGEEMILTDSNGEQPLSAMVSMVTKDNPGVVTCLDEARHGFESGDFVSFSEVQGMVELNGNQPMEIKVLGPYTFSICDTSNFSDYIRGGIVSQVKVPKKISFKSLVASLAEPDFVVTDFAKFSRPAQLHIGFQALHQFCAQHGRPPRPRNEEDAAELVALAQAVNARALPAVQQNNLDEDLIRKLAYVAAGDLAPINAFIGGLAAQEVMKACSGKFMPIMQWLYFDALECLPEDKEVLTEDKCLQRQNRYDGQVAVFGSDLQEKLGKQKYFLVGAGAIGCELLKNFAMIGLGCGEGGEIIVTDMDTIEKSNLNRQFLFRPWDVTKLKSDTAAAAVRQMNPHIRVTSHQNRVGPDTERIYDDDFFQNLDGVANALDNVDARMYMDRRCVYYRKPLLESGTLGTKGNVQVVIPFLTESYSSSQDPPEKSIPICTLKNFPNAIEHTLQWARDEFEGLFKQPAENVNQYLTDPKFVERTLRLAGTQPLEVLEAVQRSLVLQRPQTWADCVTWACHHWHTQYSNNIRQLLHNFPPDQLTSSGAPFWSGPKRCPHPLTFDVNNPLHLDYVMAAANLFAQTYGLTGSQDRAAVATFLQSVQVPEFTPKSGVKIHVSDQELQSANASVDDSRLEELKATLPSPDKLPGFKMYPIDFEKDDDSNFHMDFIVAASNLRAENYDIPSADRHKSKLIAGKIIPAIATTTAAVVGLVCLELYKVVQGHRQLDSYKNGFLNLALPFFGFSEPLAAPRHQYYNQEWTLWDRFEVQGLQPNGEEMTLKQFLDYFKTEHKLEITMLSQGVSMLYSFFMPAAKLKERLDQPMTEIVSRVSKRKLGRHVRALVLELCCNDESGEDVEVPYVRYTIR
active: [10] 0.395
inactive: [1] 0.034 | [2] 0.187 | [3] -0.089 | [4] -0.062 | [5] -0.216 | [6] 0.062 | [7] 0.027 | [8] 0.121 | [9] -0.235 | [11] -0.044 | [12] -0.112 | [13] -0.275 | [14] -0.101 | [15] 0.159 | [16] 0.167 | [17] 0.125 | [18] 0.018 | [19] -0.013 | [20] -0.028

TRMT2A (UniProt Q8IZ69)
inactive: [1] 0.059 | [2] -0.001 | [3] 0.021 | [4] -0.048 | [5] -0.019 | [6] -0.064 | [7] 0 | [8] 0.009 | [9] 0.03 | [10] -0.005 | [11] -0.031 | [12] -0.128 | [13] -0.091 | [14] -0.003 | [15] 0.022 | [16] 0.03 | [17] -0.03 | [18] -0.003 | [19] 0.018 | [20] -0.062

TTC4 (UniProt O95801)
Chain of UniProt O95801 (O95801 whole entry, looked up): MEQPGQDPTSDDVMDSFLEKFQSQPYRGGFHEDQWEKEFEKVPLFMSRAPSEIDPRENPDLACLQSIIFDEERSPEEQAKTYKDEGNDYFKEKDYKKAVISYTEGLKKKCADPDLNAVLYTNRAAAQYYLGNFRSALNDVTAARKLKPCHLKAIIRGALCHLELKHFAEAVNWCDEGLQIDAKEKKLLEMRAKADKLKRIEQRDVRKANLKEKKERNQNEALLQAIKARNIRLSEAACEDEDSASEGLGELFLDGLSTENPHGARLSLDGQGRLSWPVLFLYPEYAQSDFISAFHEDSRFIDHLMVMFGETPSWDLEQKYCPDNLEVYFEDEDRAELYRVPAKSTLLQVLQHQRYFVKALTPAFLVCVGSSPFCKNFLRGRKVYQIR
inactive: [1] 0.036 | [2] 0.116 | [3] -0.034 | [4] -0.094 | [5] -0.137 | [6] 0.003 | [7] 0.019 | [8] 0 | [9] -0.077 | [10] 0.061 | [11] -0.071 | [12] -0.047 | [13] -0.064 | [14] -0.073 | [15] 0.069 | [16] 0.077 | [17] 0.064 | [18] 0.074 | [19] -0.051 | [20] -0.014

WDCP (UniProt Q9H6R7)
Chain of UniProt Q9H6R7 (Q9H6R7 whole entry, looked up): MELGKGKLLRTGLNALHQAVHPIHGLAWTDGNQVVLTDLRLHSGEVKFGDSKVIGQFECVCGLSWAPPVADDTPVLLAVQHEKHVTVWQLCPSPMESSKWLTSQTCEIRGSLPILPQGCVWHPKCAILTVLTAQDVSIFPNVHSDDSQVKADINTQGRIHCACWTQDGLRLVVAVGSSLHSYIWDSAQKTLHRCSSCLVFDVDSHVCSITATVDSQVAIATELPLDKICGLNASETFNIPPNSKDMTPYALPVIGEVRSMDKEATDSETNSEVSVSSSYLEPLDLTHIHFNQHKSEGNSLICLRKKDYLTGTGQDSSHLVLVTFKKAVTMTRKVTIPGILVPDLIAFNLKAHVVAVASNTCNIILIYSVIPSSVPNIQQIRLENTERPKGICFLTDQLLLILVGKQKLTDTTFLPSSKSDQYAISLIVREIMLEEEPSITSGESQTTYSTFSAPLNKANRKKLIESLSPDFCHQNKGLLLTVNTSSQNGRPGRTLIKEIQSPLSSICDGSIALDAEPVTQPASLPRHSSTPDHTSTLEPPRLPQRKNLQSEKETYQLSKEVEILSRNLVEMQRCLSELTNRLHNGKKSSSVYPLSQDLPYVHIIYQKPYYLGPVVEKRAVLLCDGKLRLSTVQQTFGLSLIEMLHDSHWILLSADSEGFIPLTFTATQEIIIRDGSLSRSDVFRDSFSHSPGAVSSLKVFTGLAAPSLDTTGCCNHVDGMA
inactive: [1] -0.052 | [2] -0.05 | [3] -0.149 | [4] -0.12 | [5] -0.074 | [6] -0.035 | [7] -0.099 | [8] -0.001 | [9] -0.029 | [10] 0 | [11] 0.062 | [12] 0.049 | [13] -0.011 | [14] -0.025 | [15] 0.019 | [16] 0.037 | [17] 0.118 | [18] 0.172 | [19] -0.033 | [20] -0.035

TUBA4A (UniProt P68366)
Chain of UniProt P68366 (P68366 whole entry, looked up): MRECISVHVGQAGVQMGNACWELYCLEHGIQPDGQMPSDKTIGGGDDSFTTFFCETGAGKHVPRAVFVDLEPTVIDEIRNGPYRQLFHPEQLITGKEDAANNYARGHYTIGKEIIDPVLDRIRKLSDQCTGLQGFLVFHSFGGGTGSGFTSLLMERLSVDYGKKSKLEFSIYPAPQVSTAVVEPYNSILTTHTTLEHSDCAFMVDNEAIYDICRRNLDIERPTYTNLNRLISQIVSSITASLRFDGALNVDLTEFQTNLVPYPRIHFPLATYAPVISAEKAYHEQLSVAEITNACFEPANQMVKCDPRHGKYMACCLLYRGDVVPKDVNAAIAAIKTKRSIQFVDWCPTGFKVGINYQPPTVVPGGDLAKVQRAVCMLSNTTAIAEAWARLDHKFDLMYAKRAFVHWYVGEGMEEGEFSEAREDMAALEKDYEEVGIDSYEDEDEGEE
inactive: [1] 0.038 | [2] -0.028 | [3] -0.011 | [4] 0.008 | [5] -0.102 | [6] -0.009 | [7] 0.047 | [8] 0.051 | [9] -0.073 | [10] 0.073 | [11] 0.004 | [12] -0.02 | [13] -0.063 | [14] 0.028 | [15] -0.024 | [16] 0.062 | [17] 0.031 | [18] -0.065 | [19] -0.059 | [20] 0.009

USP7 (UniProt Q93009)
Chain of UniProt Q93009 (Q93009 whole entry, looked up): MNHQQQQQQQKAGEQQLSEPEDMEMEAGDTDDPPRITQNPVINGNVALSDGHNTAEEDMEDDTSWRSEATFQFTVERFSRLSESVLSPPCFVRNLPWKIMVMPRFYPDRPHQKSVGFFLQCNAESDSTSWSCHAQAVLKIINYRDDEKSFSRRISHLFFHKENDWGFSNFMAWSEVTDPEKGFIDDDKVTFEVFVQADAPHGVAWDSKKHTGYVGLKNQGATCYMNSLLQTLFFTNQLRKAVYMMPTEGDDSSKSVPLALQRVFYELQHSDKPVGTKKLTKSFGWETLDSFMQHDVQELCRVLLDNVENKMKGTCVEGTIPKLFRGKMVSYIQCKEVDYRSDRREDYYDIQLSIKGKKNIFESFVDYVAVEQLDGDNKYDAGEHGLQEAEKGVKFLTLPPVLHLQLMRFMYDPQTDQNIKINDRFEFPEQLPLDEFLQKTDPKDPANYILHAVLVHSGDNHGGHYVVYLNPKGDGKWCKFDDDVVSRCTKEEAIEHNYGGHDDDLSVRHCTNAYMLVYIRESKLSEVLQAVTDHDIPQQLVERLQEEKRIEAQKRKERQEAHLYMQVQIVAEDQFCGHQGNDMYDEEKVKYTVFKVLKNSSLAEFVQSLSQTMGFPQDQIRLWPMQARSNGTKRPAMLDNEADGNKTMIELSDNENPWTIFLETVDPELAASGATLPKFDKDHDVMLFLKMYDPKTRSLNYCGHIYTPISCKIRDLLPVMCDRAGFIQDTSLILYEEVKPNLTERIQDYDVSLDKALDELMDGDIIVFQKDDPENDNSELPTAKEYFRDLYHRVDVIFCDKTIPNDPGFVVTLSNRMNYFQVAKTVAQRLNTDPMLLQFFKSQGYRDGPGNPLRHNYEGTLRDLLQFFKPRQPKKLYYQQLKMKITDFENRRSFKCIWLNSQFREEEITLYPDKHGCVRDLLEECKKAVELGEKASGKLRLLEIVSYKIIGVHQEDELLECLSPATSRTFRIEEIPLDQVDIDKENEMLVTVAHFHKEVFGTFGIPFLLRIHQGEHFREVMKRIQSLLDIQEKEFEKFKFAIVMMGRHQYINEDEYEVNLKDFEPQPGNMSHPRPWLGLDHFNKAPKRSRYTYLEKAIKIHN
inactive: [1] -0.018 | [2] 0.097 | [3] -0.076 | [4] -0.113 | [5] -0.272 | [6] -0.011 | [7] 0.101 | [8] 0.153 | [9] -0.139 | [10] 0.068 | [11] -0.039 | [12] -0.062 | [13] -0.263 | [14] -0.07 | [15] 0.097 | [16] 0.182 | [17] 0.096 | [18] -0.028 | [19] -0.037 | [20] 0.046

XRCC6 (UniProt P12956)
Chain of UniProt P12956 (P12956 whole entry, looked up): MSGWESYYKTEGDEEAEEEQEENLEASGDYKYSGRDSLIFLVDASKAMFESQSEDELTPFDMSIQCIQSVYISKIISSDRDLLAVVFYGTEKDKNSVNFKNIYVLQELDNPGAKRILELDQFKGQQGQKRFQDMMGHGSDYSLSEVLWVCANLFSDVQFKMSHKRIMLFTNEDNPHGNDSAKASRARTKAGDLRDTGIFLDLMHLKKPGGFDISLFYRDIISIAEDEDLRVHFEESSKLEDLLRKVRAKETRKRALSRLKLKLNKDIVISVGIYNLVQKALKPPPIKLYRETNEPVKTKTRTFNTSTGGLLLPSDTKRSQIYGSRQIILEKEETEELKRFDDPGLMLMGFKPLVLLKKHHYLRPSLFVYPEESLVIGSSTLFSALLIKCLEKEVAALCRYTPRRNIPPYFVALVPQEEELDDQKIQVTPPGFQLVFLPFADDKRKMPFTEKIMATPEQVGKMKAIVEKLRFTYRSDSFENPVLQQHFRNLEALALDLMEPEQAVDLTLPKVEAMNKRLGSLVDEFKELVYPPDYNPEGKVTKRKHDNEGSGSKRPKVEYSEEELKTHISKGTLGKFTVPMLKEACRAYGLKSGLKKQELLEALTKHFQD
inactive: [1] -0.003 | [2] 0.032 | [3] -0.067 | [4] -0.248 | [5] -0.147 | [6] -0.07 | [7] -0.01 | [8] 0.018 | [9] -0.104 | [10] 0.043 | [11] -0.064 | [12] -0.143 | [13] -0.139 | [14] -0.08 | [15] 0.098 | [16] 0.134 | [17] 0.107 | [18] 0.026 | [19] -0.119 | [20] -0.049

WBP4 (UniProt O75554)
Chain of UniProt O75554 (O75554 whole entry, looked up): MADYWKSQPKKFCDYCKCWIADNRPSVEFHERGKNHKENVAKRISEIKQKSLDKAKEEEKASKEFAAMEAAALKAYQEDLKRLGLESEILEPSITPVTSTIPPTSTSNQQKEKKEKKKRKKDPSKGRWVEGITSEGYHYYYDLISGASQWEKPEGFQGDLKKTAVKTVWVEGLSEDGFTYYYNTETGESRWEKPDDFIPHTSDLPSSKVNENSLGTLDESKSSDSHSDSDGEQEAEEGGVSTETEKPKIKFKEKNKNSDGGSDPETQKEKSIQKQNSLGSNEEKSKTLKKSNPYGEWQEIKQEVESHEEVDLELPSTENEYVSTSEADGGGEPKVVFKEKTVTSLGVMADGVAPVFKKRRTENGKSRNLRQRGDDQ
inactive: [1] -0.043 | [2] 0.14 | [3] 0.001 | [4] -0.006 | [5] 0.014 | [6] -0.023 | [7] 0.037 | [8] 0.047 | [9] 0.023 | [10] 0.06 | [12] 0.079 | [13] 0.006 | [14] 0.111 | [15] 0.058 | [16] 0.098 | [17] 0.055 | [18] -0.026 | [19] 0 | [20] -0.007
active: [11] 0.28

From the supplement of paper PMC10849652
